Cycloheximide cs – affects cycloheximide protein synthesis inhibition readout, counter-screen; cell reporter, cycloheximide protein synthesis inhibition counterscreen; max response, %; 300,000 tested, 12% active; in the data active means max response mostly above about 13%, no sharp cut-off; inactive means mostly below about 14%; further: read at 38.3 µM for the half of the compounds with a filed dose
AmpC detergent – blocks E. coli AmpC beta-lactamase in detergent assay | AID 485294 | 370,000 tested, 0.041% active | Potency, µM (series often up to 114 µM), hits mostly inhibitors | AmpC hydrolysis of nitrocefin, absorbance 480 nm, 0.01% Triton; further: nearly all actives have a fitted effect of over 25% in size
Target sequence (P00811 whole entry, looked up): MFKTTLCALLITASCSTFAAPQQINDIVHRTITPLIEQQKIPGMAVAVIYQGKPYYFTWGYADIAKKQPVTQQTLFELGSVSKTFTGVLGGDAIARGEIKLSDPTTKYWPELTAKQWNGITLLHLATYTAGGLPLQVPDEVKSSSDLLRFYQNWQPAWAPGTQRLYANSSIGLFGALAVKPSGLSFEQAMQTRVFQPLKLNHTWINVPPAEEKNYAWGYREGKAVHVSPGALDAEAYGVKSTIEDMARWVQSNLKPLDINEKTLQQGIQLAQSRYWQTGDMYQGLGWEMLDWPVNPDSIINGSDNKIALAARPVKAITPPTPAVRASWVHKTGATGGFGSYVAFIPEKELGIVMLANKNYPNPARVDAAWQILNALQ
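20 mM phosphate pH 7.0 + 0.01% (detergent screen) or 0.0001% Triton X-100; 5.3 nM AmpC reagent; cpd preinc 15 min RT; nitrocefin (800 uM stock) to start; A480 q20 s × 4 min; Activity was normalised to no-enzyme and no-compound control wells.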
Shiga toxin inh – Shiga toxin inhibition. Vero cells, Shiga toxin protein synthesis inhibition reporter. AID 2315. inhibition, % at 38.7 µM. 290,000 tested, 9.2% active; in the data active means inhibition mostly above about 28%, no sharp cut-off; inactive means mostly below about 43%
NS1 inh – influenza NS1 inhibition. Potency, µM (top dose mostly 46.1 µM). 270,000 tested, 0.4% active; calls by dose curve; further: actives are rising curves; nearly all actives have a fitted effect of over 50% in size
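Growth recovery, yeast-based: influenza A NS1 expressed in S. cerevisiae causes slow growth, and suppressors are detected by OD600. The parent strain without NS1 is used as positive control.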
AmpC no deterg – AmpC beta-lactamase inhibition without detergent; AmpC nitrocefin hydrolysis, absorbance 480 nm, 0.0001% Triton; AID 485341; P00811; Potency, µM (highest dose often 57.1 µM), actives largely listed as inhibitors; 330,000 tested, 0.52% active; further: nearly all actives have a fitted effect of over 20% in size
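AmpC (5.3 nM in the dispensed reagent) in 20 mM phosphate pH 7.0 with 0.01% (detergent screen) or 0.0001% Triton X-100 was preincubated with compounds for 15 min at room temperature. Nitrocefin was then added from an 800 uM solution, and hydrolysis was followed at 480 nm.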
Large screens that a line does not name were inactive. Shown is part of a subset that was picked to be rich in hits. Unless noted, the call rests on the fitted dose curve; in most records, active means well fitted curve in the direction sought with a large enough effect; inconclusive means small, poorly fitted or top-dose-only effect, or another doubt; inactive means no such curve, though single readings can be large; an effect the other way counts as inactive or inconclusive.

CSC(=CC(=O)c1ccccc1)SC	Cycloheximide cs 25, Shiga toxin inh 66
OC[C@@H]1OC(O)[C@H](O)[C@H](O)[C@H]1O (stereo partly drawn)	none (no result: AmpC detergent, NS1 inh, AmpC no deterg)
COc1cc(/C=c2\sc3n(c2=O)CCCN=3)ccc1O	Cycloheximide cs 25
Cc1ccc(OCC(=O)NNC(=O)c2ccco2)c(C)c1	Cycloheximide cs 13.6
CCOc1ccc(-c2nnc(-c3ccccc3)n2-c2ccccc2)cc1	Cycloheximide cs 41.6, AmpC no deterg 5.62µM
O=C(NCCc1ccc(Cl)cc1)c1cnccn1	Cycloheximide cs 17
Cc1ccc(S(=O)(=O)N2CCN(Cc3ccccc3)CC2)c(C)c1N(C)S(=O)(=O)c1ccccc1	none
COc1ccc(N(CC(=O)NCc2ccco2)C(=O)CCC(=O)Nc2nccs2)c(OC)c1	none
CC(C)(C)c1nc(SCC(=O)NNC(=O)c2ccccc2)c2ccccc2n1	none
CCn1c(CN2CCCCC2)nc2cc(NC(=O)c3cc(OC)c(OC)c(OC)c3)ccc21	none (no result: Cycloheximide cs, Shiga toxin inh, NS1 inh, AmpC no deterg)
COc1cccc(C(=O)Nc2ccc(Cl)c(C(F)(F)F)c2)c1	Cycloheximide cs 51, Shiga toxin inh 88
Nc1nc(N2CCN(c3ccccn3)CC2)nc2ccccc12	Cycloheximide cs 43, AmpC detergent inconclusive, Shiga toxin inh 89
O=C(COc1ccccc1)Nc1nc2cc3c(cc2s1)OCCO3	Cycloheximide cs 28, AmpC no deterg inconclusive
O=c1[nH]c2ccccc2nc1Cc1ccccc1	none
COc1cccc(CN(C)Cc2cc(=O)oc3c(C)c(C)ccc23)c1	Cycloheximide cs 16
Cc1ccc(NC(=S)Nc2ccc3cn[nH]c3c2)cc1	Cycloheximide cs 18
Cn1c(-c2ccc3ccccc3n2)nc2cnccc21	Cycloheximide cs 26.8, AmpC detergent inconclusive, Shiga toxin inh 49.3
Cc1ccc(S(=O)(=O)N2[C@@H](c3ccccc3F)C(C(=O)O)=CC[C@H]2c2cccs2)cc1	none (no result: Cycloheximide cs, Shiga toxin inh, NS1 inh)
COc1ccc(C(=O)c2ccccc2)c(O)c1	Cycloheximide cs 26, Shiga toxin inh active
CCOC(=O)c1c(-c2ccccc2)csc1NC(=O)c1cc(-c2cccc(OC)c2)on1	none (no result: Cycloheximide cs, Shiga toxin inh, NS1 inh, AmpC no deterg)
CCN1CCN(C(=O)c2cc(COc3c(C)cccc3C)on2)CC1	Cycloheximide cs 19
COc1cc(/C=N/NC(=O)c2cccc(NC(=O)c3ccccc3)c2)ccc1O	Shiga toxin inh 33.1, AmpC no deterg inconclusive
COC(=O)c1ccc(CSc2nc3ccc(C)cc3[nH]2)o1	Cycloheximide cs 27, Shiga toxin inh 37
COc1ccc(NC(=O)c2oc3ccc(S(=O)(=O)N4CCCCC4)cc3c2C)cc1Cl	none (no result: Cycloheximide cs, Shiga toxin inh, NS1 inh, AmpC no deterg)
Cc1ccc(CSc2nnc3[nH]c(=O)cc(-c4ccccc4)n23)cc1	none (no result: Cycloheximide cs, Shiga toxin inh, NS1 inh, AmpC no deterg)
COc1ccc(-c2nnc(SCc3ccc(C(=O)O)cc3)n2C)cc1OC	none
Cc1noc(C)c1C(=O)NC(C)c1ccc(Cl)cc1Cl (stereo not drawn)	AmpC detergent inconclusive (no result: NS1 inh)
O=S(=O)(c1cccc(F)c1)N1CCC(c2nc3ccccc3s2)CC1	none (no result: Cycloheximide cs, Shiga toxin inh, NS1 inh, AmpC no deterg)
Cc1nonc1CC(=O)NC1CC(C)(C)Cc2c1cnn2-c1ccc(F)cc1 (stereo not drawn)	Cycloheximide cs 13.5, Shiga toxin inh 32.7
COc1ccc(OC)c(Nc2ncnc3c2cnn3-c2cccc(C)c2)c1	none
COc1ccc(N2Cc3cccc(C(=O)Nc4ccc(F)cc4)c3C2=O)cc1	none (no result: Cycloheximide cs, Shiga toxin inh, NS1 inh, AmpC no deterg)
COCC(C)n1c(C)cc(C(=O)COC(=O)c2n[nH]c3ccccc23)c1C (stereo not drawn)	Cycloheximide cs 56.4, Shiga toxin inh 129.0
O=C(O)COCc1nc2ccccc2[nH]1	AmpC detergent inconclusive
O=C(CN1CCSc2ccccc21)NCc1ccccc1F	none (no result: Cycloheximide cs, Shiga toxin inh, NS1 inh, AmpC no deterg)
CCOC(=O)c1ccc(NC(=O)C(=O)NCCc2ccc(OC)cc2)cc1	none
CC(=O)Cn1nnc2sc(-c3ccccc3)cc2c1=O	Cycloheximide cs 46, Shiga toxin inh 93 (no result: NS1 inh)
Cc1nnc(NC(=O)C2CCN(S(=O)(=O)c3ccc(F)c(Cl)c3)CC2)o1	none (no result: Cycloheximide cs, Shiga toxin inh, NS1 inh)
O=c1c2ccccc2nc(SCc2nnc(-c3ccccc3Br)o2)n1Cc1ccco1	Cycloheximide cs 17, AmpC detergent inconclusive, NS1 inh inconclusive
COC(=O)CSc1nc(C)c(C(C)=O)cc1C#N	Cycloheximide cs 24
CCC1CC=CC2C1C(=O)N(Cc1ccccc1)C2c1cc(C)ccc1F (stereo not drawn)	none (no result: AmpC detergent, NS1 inh, AmpC no deterg)
O=C(/C=C/c1ccccc1)NCCc1ccccc1	Cycloheximide cs 46, Shiga toxin inh 92
COCC1CCN(Cc2nc(-c3cccs3)no2)C1 (stereo not drawn)	none
Cc1ccccc1NS(=O)(=O)c1ccc2[nH]cc(C(=O)N3CCCC3)c(=O)c2c1	none (no result: Cycloheximide cs, Shiga toxin inh, NS1 inh, AmpC no deterg)
O=C(CN1C(=O)c2cccnc2Oc2ccc(Cl)cc21)NCCCc1ccccc1	none
Cc1cc(/C=C(\C#N)C(=O)NCc2cccs2)c(C)n1-c1ccc([N+](=O)[O-])cc1	none
COc1ccc(CCC(=O)N2CCN(C3CCCCC3)CC2)cc1	none
COc1ccc(C(=O)NCc2c(C)nn(Cc3ccccc3)c2C)cc1S(=O)(=O)N1CCOCC1	none (no result: Cycloheximide cs, Shiga toxin inh, NS1 inh)
